MCF10A rereplic: inducers of DNA re-replication in MCF 10A breast cells. 350,000 compounds, 2.9% hits. MCF 10A DNA re-replication, Hoechst nuclear intensity, 48 h. Potency, µM (titrated, usually from 46.1 µM), inactives show at the highest dose activity, positive = re-replication, most hits filed as activators; note: % of control where 0% means no effect; nearly all actives have a fitted effect of over 50% in size
RORgamma inh: blocks mouse ROR gamma transcriptional activity. Drosophila S2 Gal4-RORgamma UAS-luciferase reporter, 20 h. 310,000 compounds, 5.4% hits. Potency, µM (highest dose often 53.6 µM), inactives show top-dose activity change, negative = inhibition, actives largely listed as inhibitors; note: % is set by controls: 0 for no effect and ±100 for the full control effect; nearly all actives have a fitted effect of over 60% in size
Target sequence (P51450 whole entry, looked up, the tested form may be a part): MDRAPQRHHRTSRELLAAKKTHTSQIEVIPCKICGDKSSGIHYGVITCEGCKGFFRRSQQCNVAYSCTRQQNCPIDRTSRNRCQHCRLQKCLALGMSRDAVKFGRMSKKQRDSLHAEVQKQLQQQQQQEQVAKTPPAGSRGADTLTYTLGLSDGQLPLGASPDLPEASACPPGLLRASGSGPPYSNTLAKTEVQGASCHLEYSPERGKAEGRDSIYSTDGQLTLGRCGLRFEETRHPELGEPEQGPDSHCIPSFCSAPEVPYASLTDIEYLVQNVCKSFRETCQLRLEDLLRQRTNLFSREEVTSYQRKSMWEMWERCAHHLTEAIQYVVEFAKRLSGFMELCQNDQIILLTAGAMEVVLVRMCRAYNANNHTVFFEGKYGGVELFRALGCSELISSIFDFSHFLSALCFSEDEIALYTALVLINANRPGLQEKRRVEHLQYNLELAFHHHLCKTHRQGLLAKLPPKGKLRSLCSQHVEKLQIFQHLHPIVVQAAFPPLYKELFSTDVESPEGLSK
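ROR gamma transcriptional activity was tracked as Gal4-UAS luciferase output in stably transfected Drosophila Schneider cells, with compound added 1 hr before 700 uM copper sulfate induction and a 20 hr ambient-temperature incubation.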
ELG1 repair inh: blocks ELG1-dependent DNA repair in HEK293T cells | HEK293T ELG1-luciferase reporter, luminescence, 16 h; DNA damage induced by 5-fluorouridine | Potency, µM (highest dose often 46.1 µM), inactives show top-dose activity change, negative = inhibition, actives largely listed as inhibitors | 330,000 compounds, 2.3% hits | AID 504467; note: % is set by controls: 0 for no effect and ±100 for the full control effect; nearly all actives have a fitted effect of over 55% in size
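Reporter activity after DNA damage by 5-fluorouridine is monitored. Compound-treated cells incubate 16 hr at 37 °C, then ONE-Glo is added for 30 min before luminescence reading.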
VP16 counter: inhibits Gal4-VP16 luciferase reporter, ROR gamma counter-screen; Drosophila S2 Gal4-VP16 UAS-luciferase, luminescence, 20 h; Potency, µM (top dose mostly 53.6 µM), without a hit: at the top dose activity, negative = inhibition, actives largely listed as inhibitors; 310,000 compounds, 3.5% hits;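 note: Gal4-VP16 expression switched on by copper sulfate through the metallothionein promoter; % is set by controls: 0 for no effect and ±100 for the full control effect; nearly all actives have a fitted effect of over 50% in size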
SW480 rerep: DNA re-replication induction in SW480 cells. SW480 DNA re-replication, Hoechst DNA content imaging, 48 h. Potency, µM (doses to about 46.1 µM), for inactives: at the highest dose re-replication activation, most hits filed as activators. 340,000 compounds, 1.8% hits; note: % of control where 0% means no effect; nearly all actives have a fitted effect of over 55% in size
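250 cells/well; 23 nL cpd via pin tool; 48 hr, 37 C, 5% CO2; Hoechst 40 min; imager read of total nuclear intensity, ex 405/em 500-530 nm.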
* = called active by the depositor; ? = inconclusive; . = no result shown; [ ] = remark or other dose. Hits are enriched below; roughly 10% of the tested compounds scored in any of these assays. Calls come from the whole dose curve; as a rule, active = well fitted curve in the direction sought with a large enough effect; inconclusive = small, poorly fitted or top-dose-only effect, or another doubt; inactive = no such curve, though single readings can be large; an effect the other way counts as inactive or inconclusive. Potency is the fitted concentration of half-maximal effect.

SMILES	MCF10A rereplic	RORgamma inh	ELG1 repair inh	VP16 counter	SW480 rerep
O=C(CSc1nc2nn(-c3ccccc3)c(=O)c-2c2n1CCCCC2)c1ccc(O)c(O)c1	7.3%	.	18.3µM*	.	?
Cc1ccc(CCC(=O)Nc2ncc(Cc3cccc(Cl)c3Cl)s2)o1	?	35.5µM*	7.9%	?	1.16µM*
COc1ccc(CCNC(=O)c2ccc(CN3CCC(Cc4ccccc4)CC3)cc2)cc1OC	5.8%	15.2%	-16.3%	-6.7%	-3.1%
NS(=O)(=O)c1ccc(NC(=S)NC(=O)/C=C/c2ccco2)cc1	-0.4%	9.9%[10 µM]	1.3%	-4.6%	-8.0%
COc1cc(CC(=O)OCC(=O)N(C)C2CCCCC2)cc(OC)c1OC	-4.9%	.	?	.	-6.7%
Cc1nn(-c2ccccc2)c2c1CC(=O)Nc1ccccc1-2	1.3µM*	.	.	.	1.46µM*
COc1ccc(Nc2c3c(nc4ccccc24)CCC3)cc1	1.4%	-10.3%	-27.1%	3.2%	7.7%
Cc1ccc(-n2ccc(=O)c(-c3ccnc(SCc4cccc(Cl)c4)n3)n2)cc1	?	0.282µM*	0.0%	-9.0%	-3.3%
CN(C)C(=O)c1ccccc1NC(=O)Cc1cccc2ccccc12	3.0%	-34.5%	-7.3%	-6.2%	26.0%
CCOC(=O)c1ccc(NC(=O)c2cn(-c3ccccc3)nc2-c2ccncc2)cc1	14.5%	?	18.4µM*	-11.9%	?
Cc1ccccc1CN1C(=O)/C(=C\c2ccc(C(=O)NCCN3CCOCC3)cc2)Sc2ccccc21	20.6µM*	?	?	?	?
Cn1c(C(=O)N[C@@H](Cc2ccccc2)C(=O)O)cc2cc(Cl)ccc21	-10.6%	13.8%	-1.6%	6.2%	-3.4%
CN(C(=O)CSc1nnc(Cc2cccs2)n1C1CC1)C1CCS(=O)(=O)C1 (centres undefined)	-2.0%	.	12.5%	.	?
COc1ccc2[nH]cc(CCNC(=S)NCCc3ccccc3)c2c1	0.8%	11.2µM*	-3.3%	-23.0%	1.2%
O=C(CCn1cccc1)NCc1ccccc1	-5.9%	5.0%	6.4%	-7.8%	11.9%
C[C@H](CO)N1C[C@H](C)[C@@H](CN(C)S(=O)(=O)c2cccs2)Oc2ccc(NC(=O)Nc3ccccc3)cc2C1=O	?	.	23.1µM*	.	-9.8%
COC(=O)/C=c1\sc2ncnn2c1=O	11.2µM*	?	12.4%	11.0%[0.365 µM]	-11.2%[9.22 µM]
COC(=O)C1=C(C)OC(N)=C(C#N)C1c1c(C)nn(C)c1C (centres undefined)	0.1%	30.1%	-1.9%	-2.7%	-3.3%
C#CCOc1ccc(/C=C2/C(=O)ON=C2C)cc1Br	?	7.9%	7.3%	-2.2%	18.9%
COc1ccc(NC(=O)CN(C)C(=O)c2cccc(S(=O)(=O)N3CCN(c4ccc(F)cc4)CC3)c2)cc1	4.7%	.	.	.	-10.9%
CC(=O)c1c(C)[nH]c(C(=O)NC2CCSc3ccccc32)c1C (centres undefined)	19.2%	20.3%	5.8µM*	-15.5%	13.0%
Cc1csc(NC(=O)c2ccc3ccccc3n2)n1	15.6%	2.51µM*	?	7.08µM*	0.3%
C[C@H](CO)N1C[C@H](C)[C@@H](CN(C)S(=O)(=O)c2ccc(F)cc2)Oc2ccc(NC(=O)Nc3ccc(C(F)(F)F)cc3)cc2C1=O	-46.9%	.	20.6µM*	.	-0.6%
O=C(c1cc(Cl)nc2ccccc12)N1CCN(S(=O)(=O)c2cccc(F)c2)CC1	3.9%	.	1.1%	.	0.3%
N#C/C(=N\Nc1ccc(Cl)cc1)C(=O)c1ccsc1	?	?	2.31µM*	?	?
SMILES	MCF10A rereplic	RORgamma inh	ELG1 repair inh	VP16 counter	SW480 rerep
CCOC(=O)c1c(C)[nH]c(C(=O)N/N=C/c2cc([N+](=O)[O-])ccc2O)c1C	-1.4%	2.24µM*	-13.1%	?	6.9%
C=CCNC(=S)/N=c1/ccccn1CC	0.1%	10µM*	?	-2.1%	-2.2%
COc1ccc(Cc2nnc(SCC(=O)Nc3nc(C)cs3)o2)cc1	-4.2%	35.5µM*	-14.1%	-3.5%	-3.0%
Cc1cc(=O)oc2c(C)cc(C(C)(C)C)cc12	-2.3%	.	.	.	28.7%
CC(=O)N1CCc2cc(S(=O)(=O)NCCC(=O)NCCc3ccc(Cl)cc3)ccc21	3.5%	?	?	?	-3.6%
Nc1ncc(Br)cc1S(=O)(=O)NCCC(=O)NCCc1ccccc1	0.4%	3.4%	10.4%	9.4%	11.3%
CC(C)Nc1ncnc2[nH]ncc12	-0.1%	.	.	.	-8.5%
COc1ccccc1Nc1nc(-c2ccccc2)nc2ccccc12	4.9%	-20.0%	-28.6%	-6.9%	0.581µM*
COC(C(=O)C(O)C(C)O)C1Cc2cc3cc(OC4CC(OC5CC(O)C(O)C(C)O5)C(O)C(C)O4)c(C)c(O)c3c(O)c2C(=O)C1OC1CC(OC2CC(OC3CC(O)C(OC)C(C)O3)C(O)C(C)O2)C(O)C(C)O1 (centres undefined)	-10.5%	.	.	.	-9.5%
CC(C)NC(=O)C1CCN(C(=O)c2cc3sccc3n2Cc2ccc(F)cc2)CC1	-8.6%	?	18.4µM*	?	3.3%
CCN(CC)c1ccc(NC(=S)NC(=O)C2CCC2)cc1	7.8%	1.78µM*	12.1%	6.31µM*	0.9%
CCOC(=O)C1=C(C)N(CCCCCC(=O)O)C(=O)NC1c1ccc(Cl)cc1 (centres undefined)	-1.6%	-0.3%	17.1%	5.1%	-4.4%
COc1ccc(C2C3C(=O)N(N(C)c4ncc(C(F)(F)F)cc4Cl)C(=O)C3ON2C)cc1 (centres undefined)	9.4%	-0.2%	-5.1%	-1.9%	-7.8%
O=C1C([N+](=O)[O-])=C(O)c2cccc3cccc1c23	.	?	-15.9%	17.8µM*	.
CC(=O)Nc1sc(N/N=C/c2ccc(C)cc2)nc1-c1ccc(C)cc1	1.7%	?	0.0%	?	-18.9%
O=C(NCCc1ccccc1)C(=O)NCC1CCCN1S(=O)(=O)c1ccccc1 (centres undefined)	23.1µM*	.	?	.	18.4µM*
O=C(NCc1ccccc1)NC1CCCCC1	0.3%	30.2%	?	18.8%	11.8%
COc1ccc(-c2onc3ccc(C(=O)/C=C/N(C)C)cc23)cc1	18.4µM*	10.1%	-11.1%	1.5%	16.4µM*
